Results on 34 molecules are retold here after PubChem BioAssay (NCATS).

Inconclusive results are not listed. Active and inactive are the calls of the source. Unless noted, calls come from the whole dose curve.

Alpha-galactosidase (Coffea arabica), sequence (Q42656 whole entry, looked up): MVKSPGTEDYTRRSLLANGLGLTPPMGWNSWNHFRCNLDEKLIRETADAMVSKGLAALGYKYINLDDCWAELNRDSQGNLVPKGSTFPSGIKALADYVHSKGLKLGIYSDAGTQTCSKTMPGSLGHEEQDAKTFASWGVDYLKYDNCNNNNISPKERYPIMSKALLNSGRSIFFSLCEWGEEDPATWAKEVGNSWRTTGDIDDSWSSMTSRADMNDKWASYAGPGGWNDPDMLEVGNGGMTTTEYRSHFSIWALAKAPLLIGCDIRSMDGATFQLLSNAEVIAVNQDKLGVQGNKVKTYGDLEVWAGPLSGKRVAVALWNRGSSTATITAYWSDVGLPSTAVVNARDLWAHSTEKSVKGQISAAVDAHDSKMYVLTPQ

One test has as its target Alpha-galactosidase (Coffea arabica) (UniProt Q42656). Description: Counterscreen for Glucocerebrosidase Inhibitors: qHTS Assay for Coffee Bean alpha-Galactosidase at pH 5.9 (AID 998; active = well fitted curve in the direction sought with a large enough effect; inactive = no such curve, though single readings can be large or run the other way). As to conditions: coffee bean alpha-galactosidase enzyme assay; series mostly up to 76.9 µM. In a few lines: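 Compounds were titrated from 0.7 nM to 77 uM against green coffee bean alpha-galactosidase (2 nM) using 80 uM fluorogenic 4-methylumbelliferyl substrate. After 20 min at room temperature, reactions were stopped at pH 10 and read by fluorescence.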
For orientation: Counterscreens check selectivity or assay interference.
`O=C(O)CCCCCCCC(=O)O`: the outcome was inactive.
Same read-out and setting: under `CCN(CC)CCOC(=O)c1ccc(N)cc1` stands “inactive”.
On to `CN(C)C(=O)Oc1ccc[n+](C)c1`, for which the call was inactive.
The same measure, in the same setting: under `CCN(CC)CCNC(=O)c1ccc(N)cc1` stands “inactive”; under `Cc1cnc(NC(=O)C2=C(O)c3ccccc3S(=O)(=O)N2C)s1`, “inactive”.
The same measure, in the same setting: the entry for `CN1CCN(CC(=O)N2c3ccccc3C(=O)Nc3cccnc32)CC1` is “inactive”.
Still for that read-out and setting: under `COc1ccc(C2CNC(=O)C2)cc1OC1CCCC1` (configuration not stated) stands “inactive”; under `COc1ccc2[nH]cc(CCNC(C)=O)c2c1`, “inactive”.
Turning to `CCN(CC)CCNC(=O)c1cc(S(C)(=O)=O)ccc1OC`, the molecule was called inactive.
Take `O=c1c(-c2ccc(O)cc2)coc2cc(O)cc(O)c12`: the result was inactive.
Same read-out and setting: the entry for `NCCCCCC(=O)O` is “inactive”; for `Nc1cc(=O)[nH]c(N)n1` it is “inactive”.
Still for that read-out and setting: the entry for `CCN(CC)C(=O)c1ccc(O)c(OC)c1` is “inactive”; for `CN1C(C(=O)Nc2ccccn2)=C(O)c2ccccc2S1(=O)=O` it is “inactive”.
Same read-out and setting: under `Cc1nc2c([nH]1)c(=O)n(C)c(=O)n2Cc1ccco1` stands “inactive”.
`CC(C)C(=O)c1c(C(C)C)nn2ccccc12`: the outcome was inactive.
In the case of `NC(N)=NC(=O)Cc1c(Cl)cccc1Cl`, the call was inactive.
In the case of `FC(F)(F)c1ccccc1-n1ccnc1`, the molecule was called inactive.
On the same count and under the same terms, under `N[C@@H](COP(=O)(O)O)C(=O)O` stands “inactive”.
On the same count and under the same terms, the entry for `NCCCNCCSP(=O)(O)O` is “inactive”; for `Cc1nc2ccccn2c(=O)c1CCN1CCC(C(=O)c2ccc(F)cc2)CC1` it is “inactive”; for `CN(C)CCOC(=O)COc1ccc(Cl)cc1` it is “inactive”.
Still for that read-out and setting: under `NCCS(=O)(=O)O` stands “inactive”; under `CN=C(NC#N)NCCSCc1nc[nH]c1C`, “inactive”; under `NC(=O)c1cnccn1`, “inactive”.
Take `CC(=O)OCC(=O)[C@@]1(O)CC[C@H]2[C@@H]3CCC4=CC(=O)CC[C@]4(C)[C@H]3C(=O)C[C@@]21C`: the molecule was called inactive.
In the case of `O=C(O)CN(CCN(CC(=O)O)CC(=O)O)CCN(CC(=O)O)CC(=O)O`, the result was inactive.
Same read-out and setting: the entry for `Cc1scc2c1N(C(=O)CN1CCN(C)CC1)c1ccccc1NC2=O` is “inactive”.

Tested on in another test: not listed separately
The test can be described thus: Validation screen for inhibitors of Lassa infection (AID 463096). As to conditions: Lassa virus infection, cell-based; series mostly up to 46.1 µM.
Regarding `O=C(O)CCCCCCCC(=O)O`, the molecule was called inactive.
On the same count and under the same terms, the entry for `CCN(CC)CCOC(=O)c1ccc(N)cc1` is “inactive”.
The same measure, in the same setting: under `CN(C)C(=O)Oc1ccc[n+](C)c1` stands “inactive”; under `CCN(CC)CCNC(=O)c1ccc(N)cc1`, “inactive”; under `Cc1cnc(NC(=O)C2=C(O)c3ccccc3S(=O)(=O)N2C)s1`, “inactive”.
`CN1CCN(CC(=O)N2c3ccccc3C(=O)Nc3cccnc32)CC1`: the outcome was inactive.
With `COc1ccc(C2CNC(=O)C2)cc1OC1CCCC1` (configuration not stated), the molecule was called inactive.
With `COc1ccc2[nH]cc(CCNC(C)=O)c2c1`, the result was inactive.
Same read-out and setting: the entry for `CC(CCc1ccc(O)cc1)NCCc1ccc(O)c(O)c1` (configuration not stated) is “inactive”.
As for `CCN(CC)CCNC(=O)c1cc(S(C)(=O)=O)ccc1OC`, the result was inactive.
Still for that read-out and setting: the entry for `O=c1c(-c2ccc(O)cc2)coc2cc(O)cc(O)c12` is “inactive”; for `NCCCCCC(=O)O` it is “inactive”.
As to `Nc1cc(=O)[nH]c(N)n1`, the molecule was called inactive.
Same read-out and setting: the entry for `CCN(CC)C(=O)c1ccc(O)c(OC)c1` is “inactive”; for `CN1C(C(=O)Nc2ccccn2)=C(O)c2ccccc2S1(=O)=O` it is “inactive”.
Same read-out and setting: the entry for `Cc1nc2c([nH]1)c(=O)n(C)c(=O)n2Cc1ccco1` is “inactive”; for `CC(C)C(=O)c1c(C(C)C)nn2ccccc12` it is “inactive”; for `NC(Cc1ccc(Cl)cc1)C(=O)O` (configuration not stated) it is “inactive”.
On the same count and under the same terms, under `NC(N)=NC(=O)Cc1c(Cl)cccc1Cl` stands “inactive”; under `FC(F)(F)c1ccccc1-n1ccnc1`, “inactive”.
On to `N[C@@H](COP(=O)(O)O)C(=O)O`, for which the call was inactive.
Turning to `NCCCNCCSP(=O)(O)O`, the outcome was inactive.
With `Cc1nc2ccccn2c(=O)c1CCN1CCC(C(=O)c2ccc(F)cc2)CC1`, the molecule was called inactive.
Still for that read-out and setting: under `CN(C)CCOC(=O)COc1ccc(Cl)cc1` stands “inactive”.
Still for that read-out and setting: the entry for `NCCS(=O)(=O)O` is “inactive”.
Regarding `CC(=O)OCC1=C(C(=O)O)N2C(=O)[C@@H](NC(=O)Cc3cccs3)[C@H]2SC1`, the molecule was called inactive.
In the case of `CN=C(NC#N)NCCSCc1nc[nH]c1C`, the outcome was inactive.
Turning to `NC(=O)c1cnccn1`, the outcome was inactive.
Turning to `CC(=O)OCC(=O)[C@@]1(O)CC[C@H]2[C@@H]3CCC4=CC(=O)CC[C@]4(C)[C@H]3C(=O)C[C@@]21C`, the molecule was classed as inactive.
With `O=C(O)CN(CCN(CC(=O)O)CC(=O)O)CCN(CC(=O)O)CC(=O)O`, the result was inactive.
Regarding `COC(=O)[C@@H]1[C@H]2C[C@H]3c4[nH]c5ccccc5c4CCN3C[C@@H]2CC[C@@H]1O`, the molecule was called inactive.
On the same count and under the same terms, under `Cc1scc2c1N(C(=O)CN1CCN(C)CC1)c1ccccc1NC2=O` stands “inactive”; under `COCCOC(=O)C1=C(C)NC(C)=C(C(=O)OC(C)C)C1c1cccc([N+](=O)[O-])c1` (configuration not stated), “inactive”.
Still for that read-out and setting: the entry for `NC/C=C/C(=O)O` is “inactive”.
